Each structure is given as a SMILES string. Compounds without any hit were thinned out: in the full panel of roughly 83,000, 20% have a hit.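 Note: values are percent growth. 100 is the growth of untreated cells, values between 100 and 0 indicate rising inhibition; between -100 and 0 indicates cell death.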 Values without a mark were called inactive. Active and inactive are the calls of the source. Rule for the calls: active = growth percent below 10; inactive = the rest.

Test systems include HCT-15 colon; HT29 colon; SNB-75 CNS; SNB-19 CNS; U251 CNS; PC-3 prostate; SK-MEL-5 melanoma; UACC-62 melanoma; LOX IMVI melanoma; SK-MEL-28 melanoma; SK-MEL-2 melanoma; EKVX NSCLC; SN12C renal; UO-31 renal; TK-10 renal; ACHN renal; CAKI-1 renal; A498 renal; CCRF-CEM leukemia; MOLT-4 leukemia.
Experiment in all cases: NCI-60 one-dose screen, 48 h (100 = growth as untreated, 0 = no growth, -100 = all killed)
Common to all, as to settings: 10 µM unless noted

On to `CC(C)c1ccc(C(=O)Nc2nc3ccc(O)c(CN(C)C)c3s2)cc1`, for which the growth was 20% with HCT-15 colon; 23.8% in the assay on HT29 colon; 107% in the assay on SNB-75 CNS; 97.9% in the assay with SNB-19 CNS; 69.1% with U251 CNS; 83% in the assay on PC-3 prostate. The growth is 74.4% with SK-MEL-5 melanoma; 66% with UACC-62 melanoma; 28.1% in the assay on LOX IMVI melanoma; 96.1% in the assay with SK-MEL-28 melanoma; 102% with SK-MEL-2 melanoma; 95.8% in the assay with EKVX NSCLC. The growth in the assay with SN12C renal is 90.7%; in the assay on UO-31 renal it was 91.2%; in the assay with TK-10 renal, 99.6%; in the assay with ACHN renal, 81.6%; with CAKI-1 renal, 65.4%; with A498 renal, 72.3%. Also, the growth with CCRF-CEM leukemia is 73.5%; with MOLT-4 leukemia it was 62.7%.
In the case of `COC(=O)c1cc(N=C2NC(=O)/C(=C/C=C/c3ccccc3)S2)ccc1O`, the growth in the assay with HCT-15 colon is 25.8%; with HT29 colon, 10.7%; in the assay on SNB-75 CNS, 12.9%; in the assay on SNB-19 CNS it was 30.4%; with U251 CNS, 22.6%; with PC-3 prostate, 30%. For the same compound, the growth in the assay on SK-MEL-5 melanoma is 30.1%; in the assay with UACC-62 melanoma, 33.6%; in the assay with LOX IMVI melanoma, 40.1%; in the assay on SK-MEL-28 melanoma it was 65.4%; in the assay on SK-MEL-2 melanoma it was 74.1%; in the assay on EKVX NSCLC it was 53.7%. For the same compound, the growth in the assay on SN12C renal was 38.6%; in the assay on UO-31 renal, 53.8%; in the assay with TK-10 renal, 53.2%; in the assay with ACHN renal it was 46.5%; in the assay with CAKI-1 renal it was 29%; in the assay with A498 renal, 17.6%. Also, the growth with CCRF-CEM leukemia was 20.7%; with MOLT-4 leukemia, 31.7%.
As to `O=C1C(=O)N(Cc2ccc(-c3ccccc3)cc2)c2ccc(OC(F)(F)F)cc21`, the growth in the assay with HCT-15 colon was 10.3%; with HT29 colon, 9.07% (active); in the assay with SNB-75 CNS it was 39.3%; with SNB-19 CNS it was 43.2%; in the assay with U251 CNS it was 20.9%; in the assay with PC-3 prostate, 17.4%. The growth in the assay with SK-MEL-5 melanoma was 92.2%; in the assay on UACC-62 melanoma, 62.3%; in the assay with LOX IMVI melanoma, 20.1%; in the assay on SK-MEL-28 melanoma it was 82.7%; in the assay on SK-MEL-2 melanoma, 69.7%; with EKVX NSCLC it was 94.3%. The growth was 21.2% in the assay on SN12C renal; 45.5% in the assay with UO-31 renal; 63.9% in the assay with TK-10 renal; 41.7% in the assay on ACHN renal; 31.7% with CAKI-1 renal; 84.8% with A498 renal. The growth in the assay with CCRF-CEM leukemia is 9.7% (active); in the assay with MOLT-4 leukemia, 30%.
With `NS(=O)(=O)c1ccc(N=Nc2c(O)n(Cc3ccccc3)c3ccc(Cl)cc23)cc1`, the growth with HCT-15 colon was 88.8%; with HT29 colon, 94.6%; in the assay on SNB-75 CNS it was -9.32% (active); in the assay on SNB-19 CNS, 40.8%; with U251 CNS, 81.7%; with PC-3 prostate it was 83.8%. Moreover, the growth in the assay with SK-MEL-5 melanoma was 80.5%; with UACC-62 melanoma, 66.6%; with LOX IMVI melanoma it was 97.6%; in the assay on SK-MEL-28 melanoma it was 93.2%; with SK-MEL-2 melanoma, 98.6%; in the assay with EKVX NSCLC it was 91.2%. Besides, the growth with SN12C renal was 87.3%; with UO-31 renal it was 81.2%; with TK-10 renal it was 95%; in the assay on ACHN renal it was 64.9%; in the assay with CAKI-1 renal it was 64.4%; in the assay with A498 renal, 78.3%. The growth is 96.2% in the assay on CCRF-CEM leukemia and 72.2% in the assay with MOLT-4 leukemia.
Turning to `CCC(C(=O)[C@@H](C)[C@@H](O)[C@H](C)[C@@H]1O[C@@H]([C@@H](CC)C(=O)ONC(=O)c2ccccc2)CC[C@@H]1C)[C@H]1O[C@]2(C=CC(=O)[C@]3(CC[C@@](C)([C@H]4CC[C@](O)(CC)[C@H](C)O4)O3)O2)[C@H](C)C[C@@H]1C` (some centres undefined), the growth with HCT-15 colon is 13.7%; in the assay on HT29 colon, 20.6%; in the assay with SNB-75 CNS, 27.6%; in the assay on SNB-19 CNS, 21.1%; in the assay with U251 CNS, -19% (active); in the assay with PC-3 prostate it was 8.93% (active). Moreover, the growth with SK-MEL-5 melanoma is -73.9% (active); in the assay with UACC-62 melanoma, -24.5% (active); in the assay on LOX IMVI melanoma, 4.55% (active); with SK-MEL-28 melanoma, 20.6%; in the assay on SK-MEL-2 melanoma, -4.05% (active); with EKVX NSCLC, 33.5%. Also, the growth in the assay on SN12C renal is -48.6% (active); in the assay on UO-31 renal, -95.1% (active); with TK-10 renal, 52.8%; with ACHN renal, -47.3% (active); in the assay with CAKI-1 renal it was 16.5%; in the assay on A498 renal it was 16.8%. Further, the growth in the assay with CCRF-CEM leukemia was -11.2% (active); with MOLT-4 leukemia, -2.14% (active).
Take `C=C(C)[C@@H]1CCC[C@]2(COS(=O)(=O)c3ccc(C)cc3)CC[C@]3(C)[C@@H](CC[C@@H]4[C@@]5(C)CCCNC(C)(C)[C@@H]5CC[C@]43C)[C@@H]12`: the growth in the assay with HCT-15 colon is -61.5% (active); with HT29 colon it was -50.8% (active); in the assay with SNB-75 CNS, 81.6%; in the assay on SNB-19 CNS, 39%; in the assay with U251 CNS, -82.1% (active); in the assay on PC-3 prostate, 10.5%. The growth with SK-MEL-5 melanoma is 92.1%; in the assay on UACC-62 melanoma, 87.7%; in the assay on LOX IMVI melanoma, -86.5% (active); in the assay on SK-MEL-28 melanoma, 68.3%; in the assay with SK-MEL-2 melanoma it was 83.1%; in the assay on EKVX NSCLC, 9.77% (active). For the same compound, the growth with SN12C renal is -94.4% (active); in the assay on UO-31 renal, 61%; in the assay with TK-10 renal, 43.2%; in the assay with ACHN renal, 44.6%; with CAKI-1 renal it was -68.3% (active); in the assay on A498 renal, 81.3%. Also, the growth was 1.15% (active) with CCRF-CEM leukemia and -11.1% (active) in the assay with MOLT-4 leukemia.
As to `O=C1/C(=C/c2ccccc2Br)COc2ccc(O)cc21`, the growth in the assay with HCT-15 colon is 40.7%; in the assay on HT29 colon, 48.8%; in the assay with SNB-75 CNS it was 89.3%; with SNB-19 CNS, 75%; in the assay with U251 CNS, 46.1%; in the assay on PC-3 prostate, 60.7%. Further, the growth with SK-MEL-5 melanoma is 94.6%; in the assay with UACC-62 melanoma, 66.4%; in the assay on LOX IMVI melanoma, 18.8%; with SK-MEL-28 melanoma it was 101%; in the assay with SK-MEL-2 melanoma it was 107%; in the assay on EKVX NSCLC, 96.6%. Further, the growth in the assay with SN12C renal is 49.5%; in the assay on UO-31 renal, 58.8%; in the assay on TK-10 renal it was 105%; in the assay with ACHN renal, 74.6%; with CAKI-1 renal it was 72.5%; in the assay on A498 renal, 113%. In addition, the figures for the growth with CCRF-CEM leukemia and with MOLT-4 leukemia were 3.07% (active) and 27.2%, respectively.
On to `CC(=O)Oc1ccc(/C(=C(\C)c2ccc(Cl)cc2)c2ccc(OCCN3CCCCC3)cc2)cc1`, for which the growth was -16.3% (active) in the assay on HCT-15 colon; -25.9% (active) with HT29 colon; 41.7% with SNB-75 CNS; 42.2% in the assay on SNB-19 CNS; 18.3% in the assay on U251 CNS; 28.1% in the assay with PC-3 prostate. In addition, the growth with SK-MEL-5 melanoma was 37.1%; in the assay on UACC-62 melanoma, 42.8%; with LOX IMVI melanoma, -65% (active); in the assay on SK-MEL-28 melanoma, -48.5% (active); in the assay with SK-MEL-2 melanoma, 58.4%; with EKVX NSCLC, 62.7%. In addition, the growth in the assay on SN12C renal was 64.6%; with UO-31 renal, 47.7%; with TK-10 renal it was 68.4%; in the assay on ACHN renal it was 58.3%; with CAKI-1 renal it was 74.9%; in the assay on A498 renal, 57.5%. For the same compound, in the assay with MOLT-4 leukemia, the growth is -8.3% (active).

The values are drawn from PubChem BioAssay (NCI).
